# Measurements published in article PMC11006913.
# Residue numbers refer to the chain shown, from its start.
# Columns and labels:
# Assay in all cases: PBM; 200 nM protein, PBS
# Settings in all cases: dsDNA, one strand shown
# SHOX [1] = biological target: SHOX (Homo sapiens, UniProt O15266 103-189)
# SHOX [2] = biological target: SHOX (Homo sapiens, UniProt O15266 103-189, R173C)
# VAX1 [3] = biological target: VAX1 (Homo sapiens, UniProt Q5SQQ9 86-172)
# VAX1 [4] = biological target: VAX1 (Homo sapiens, UniProt Q5SQQ9 86-172, T142I)
# VAX1 [5] = biological target: VAX1 (Homo sapiens, UniProt Q5SQQ9 86-172, K157R)
# CRX = CRX (Homo sapiens, UniProt O43186 26-111, R41L)
# PROP1 [6] = biological target: PROP1 (Homo sapiens, UniProt O75360 56-141)
# PROP1 [7] = biological target: PROP1 (Homo sapiens, UniProt O75360 56-141, R99H)
# PROP1 [8] = biological target: PROP1 (Homo sapiens, UniProt O75360 56-141, F88S)
# NKX2-4 [9] = biological target: T1, NKX2-4 (Homo sapiens, UniProt Q9H2Z4 175-261, P217L)
# T1 sequence: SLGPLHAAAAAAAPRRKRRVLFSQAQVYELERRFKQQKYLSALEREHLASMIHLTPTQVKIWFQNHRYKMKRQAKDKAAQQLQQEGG
# NKX2-4 [10] = biological target: T2, NKX2-4 (Homo sapiens, UniProt Q9H2Z4 175-261)
# T2 sequence: T1 sequence with L43P
# NKX2-4 [11] = biological target: T3, NKX2-4 (Homo sapiens, UniProt Q9H2Z4 175-261, R246Q)
# T3 sequence: T1 sequence with L43P, R72Q
# NKX3-2 [12] = biological target: NKX3-2 (Homo sapiens, UniProt P78367 192-278, P234S)
# NKX3-2 [13] = biological target: NKX3-2 (Homo sapiens, UniProt P78367 192-278)
# PAX4 [14] = biological target: T4, PAX4 (Homo sapiens, UniProt O43316 9-242, R200K)
# T4 sequence: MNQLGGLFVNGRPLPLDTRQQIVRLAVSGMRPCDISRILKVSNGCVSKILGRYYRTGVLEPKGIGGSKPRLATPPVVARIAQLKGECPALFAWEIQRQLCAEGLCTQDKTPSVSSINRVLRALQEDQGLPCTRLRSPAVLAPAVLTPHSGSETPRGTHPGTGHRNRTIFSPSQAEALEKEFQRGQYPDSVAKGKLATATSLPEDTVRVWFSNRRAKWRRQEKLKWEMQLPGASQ
# PAX4 [15] = biological target: T5, PAX4 (Homo sapiens, UniProt O43316 9-242)
# T5 sequence: T4 sequence with K192R
# HOXB6 [16] = biological target: HOXB6 (Homo sapiens, UniProt P17509 132-218, K202E)
# HOXD13 = HOXD13 (Homo sapiens, UniProt P35453 263-343, T313R)
# PAX4 [17] = biological target: T6, PAX4 (Homo sapiens, UniProt O43316 9-242, R200Q)
# T6 sequence: T4 sequence with K192Q
# PAX4 [18] = biological target: T7, PAX4 (Homo sapiens, UniProt O43316 9-242, F177V)
# T7 sequence: T4 sequence with F169V, K192R
# PAX4 [19] = biological target: T8, PAX4 (Homo sapiens, UniProt O43316 9-242, F177Y)
# T8 sequence: T4 sequence with F169Y, K192R
# HESX1 [20] = biological target: HESX1 (Homo sapiens, UniProt Q9UBX0 95-180, R109Q)
# HESX1 [21] = biological target: HESX1 (Homo sapiens, UniProt Q9UBX0 95-180, F115L)
# PAX4 [22] = biological target: T9, PAX4 (Homo sapiens, UniProt O43316 9-242, R227W)
# T9 sequence: T4 sequence with K192R, R219W
# HOXB6 [23] = biological target: HOXB6 (Homo sapiens, UniProt P17509 132-218)
# ALX3 [24] = biological target: ALX3 (Homo sapiens, UniProt O95076 139-225)
# ALX3 [25] = biological target: ALX3 (Homo sapiens, UniProt O95076 139-225, L168Q)
# ALX3 [26] = biological target: ALX3 (Homo sapiens, UniProt O95076 139-225, L168V)
# ALX3 (Homo sapiens, UniProt O95076 139-225, L168V), sequence (O95076 139-225 L168V): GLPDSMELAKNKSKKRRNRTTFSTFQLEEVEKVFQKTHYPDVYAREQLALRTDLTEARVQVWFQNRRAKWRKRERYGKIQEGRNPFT
# SHOX (Homo sapiens, UniProt O15266 103-189), sequence (O15266 103-189): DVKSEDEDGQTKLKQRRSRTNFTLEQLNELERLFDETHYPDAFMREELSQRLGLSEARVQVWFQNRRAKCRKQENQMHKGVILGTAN
# SHOX (Homo sapiens, UniProt O15266 103-189, R173C), sequence (O15266 103-189 R173C): as the sequence (O15266 103-189) above, with R71C counted along it
# VAX1 (Homo sapiens, UniProt Q5SQQ9 86-172, K157R), sequence (Q5SQQ9 86-172 K157R): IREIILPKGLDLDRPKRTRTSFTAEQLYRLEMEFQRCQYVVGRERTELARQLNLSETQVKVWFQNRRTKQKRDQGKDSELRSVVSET
# VAX1 (Homo sapiens, UniProt Q5SQQ9 86-172, T142I), sequence (Q5SQQ9 86-172 T142I): as the sequence (Q5SQQ9 86-172 K157R) above, with T57I, R72K counted along it
# VAX1 (Homo sapiens, UniProt Q5SQQ9 86-172), sequence (Q5SQQ9 86-172): as the sequence (Q5SQQ9 86-172 K157R) above, with R72K counted along it
# PROP1 (Homo sapiens, UniProt O75360 56-141), sequence (O75360 56-141): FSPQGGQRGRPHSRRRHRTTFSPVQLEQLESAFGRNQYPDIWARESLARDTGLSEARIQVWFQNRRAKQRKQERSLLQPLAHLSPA
# ALX3 (Homo sapiens, UniProt O95076 139-225, L168Q), sequence (O95076 139-225 L168Q): as the sequence (O95076 139-225 L168V) above, with V30Q counted along it
# CRX, sequence (O43186 26-111 R41L): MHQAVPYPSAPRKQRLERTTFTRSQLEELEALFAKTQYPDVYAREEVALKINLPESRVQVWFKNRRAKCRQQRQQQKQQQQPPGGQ
# NKX3-2 (Homo sapiens, UniProt P78367 192-278), sequence (P78367 192-278): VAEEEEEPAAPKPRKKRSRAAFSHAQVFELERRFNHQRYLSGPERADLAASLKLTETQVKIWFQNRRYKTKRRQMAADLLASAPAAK
# HESX1 (Homo sapiens, UniProt Q9UBX0 95-180, R109Q), sequence (Q9UBX0 95-180 R109Q): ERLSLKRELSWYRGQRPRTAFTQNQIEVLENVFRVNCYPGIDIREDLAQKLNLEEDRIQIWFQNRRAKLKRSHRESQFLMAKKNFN
# NKX3-2 (Homo sapiens, UniProt P78367 192-278, P234S), sequence (P78367 192-278 P234S): as the sequence (P78367 192-278) above, with P43S counted along it
# ALX3 (Homo sapiens, UniProt O95076 139-225), sequence (O95076 139-225): as the sequence (O95076 139-225 L168V) above, with V30L counted along it
# HESX1 (Homo sapiens, UniProt Q9UBX0 95-180, F115L), sequence (Q9UBX0 95-180 F115L): as the sequence (Q9UBX0 95-180 R109Q) above, with Q15R, F21L counted along it
# PROP1 (Homo sapiens, UniProt O75360 56-141, F88S), sequence (O75360 56-141 F88S): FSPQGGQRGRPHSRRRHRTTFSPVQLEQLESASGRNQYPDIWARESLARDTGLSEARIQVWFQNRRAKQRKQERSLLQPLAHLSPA
# HOXB6 (Homo sapiens, UniProt P17509 132-218, K202E), sequence (P17509 132-218 K202E): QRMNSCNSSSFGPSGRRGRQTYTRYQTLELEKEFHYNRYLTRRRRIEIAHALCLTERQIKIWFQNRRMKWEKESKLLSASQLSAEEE
# HOXB6 (Homo sapiens, UniProt P17509 132-218), sequence (P17509 132-218): as the sequence (P17509 132-218 K202E) above, with E71K counted along it
# PROP1 (Homo sapiens, UniProt O75360 56-141, R99H), sequence (O75360 56-141 R99H): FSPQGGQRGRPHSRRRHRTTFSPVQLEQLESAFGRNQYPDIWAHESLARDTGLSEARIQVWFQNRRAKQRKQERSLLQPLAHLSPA
# HOXD13, sequence (P35453 263-343 T313R): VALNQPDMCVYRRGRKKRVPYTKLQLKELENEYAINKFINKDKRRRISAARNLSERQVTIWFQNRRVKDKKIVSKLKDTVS
sequence,measurement,setting,value
CCGGATGC,binding signal,SHOX [1],"6.64 upbm affinity estimate (log intensity, higher = more binding, comparable within an allelic series)"
same,binding signal,SHOX [2],"7.08 upbm affinity estimate (log intensity, higher = more binding, comparable within an allelic series)"
same,binding signal,VAX1 [3],"6.72 upbm affinity estimate (log intensity, higher = more binding, comparable within an allelic series)"
same,binding signal,VAX1 [4],"6.89 upbm affinity estimate (log intensity, higher = more binding, comparable within an allelic series)"
same,binding signal,VAX1 [5],"6.77 upbm affinity estimate (log intensity, higher = more binding, comparable within an allelic series)"
GCTAATAC,binding signal,SHOX [1],"9.1 upbm affinity estimate (log intensity, higher = more binding, comparable within an allelic series)"
same,binding signal,CRX,"10.9 upbm affinity estimate (log intensity, higher = more binding, comparable within an allelic series)"
ACCCGGAC,binding signal,SHOX [1],"7.09 upbm affinity estimate (log intensity, higher = more binding, comparable within an allelic series)"
same,binding signal,SHOX [2],"7.17 upbm affinity estimate (log intensity, higher = more binding, comparable within an allelic series)"
CCGAGGGA,binding signal,SHOX [1],"7.05 upbm affinity estimate (log intensity, higher = more binding, comparable within an allelic series)"
same,binding signal,SHOX [2],"7.2 upbm affinity estimate (log intensity, higher = more binding, comparable within an allelic series)"
same,binding signal,VAX1 [3],"7.35 upbm affinity estimate (log intensity, higher = more binding, comparable within an allelic series)"
same,binding signal,VAX1 [4],"7.23 upbm affinity estimate (log intensity, higher = more binding, comparable within an allelic series)"
same,binding signal,VAX1 [5],"7.35 upbm affinity estimate (log intensity, higher = more binding, comparable within an allelic series)"
CTTGGCCC,binding signal,SHOX [1],"7.14 upbm affinity estimate (log intensity, higher = more binding, comparable within an allelic series)"
same,binding signal,SHOX [2],"7.2 upbm affinity estimate (log intensity, higher = more binding, comparable within an allelic series)"
CCTGAGAG,binding signal,SHOX [1],"7.19 upbm affinity estimate (log intensity, higher = more binding, comparable within an allelic series)"
same,binding signal,SHOX [2],"7.25 upbm affinity estimate (log intensity, higher = more binding, comparable within an allelic series)"
GCATGGCC,binding signal,SHOX [1],"7.2 upbm affinity estimate (log intensity, higher = more binding, comparable within an allelic series)"
same,binding signal,SHOX [2],"7.2 upbm affinity estimate (log intensity, higher = more binding, comparable within an allelic series)"
CCAAGGAG,binding signal,SHOX [1],"7.32 upbm affinity estimate (log intensity, higher = more binding, comparable within an allelic series)"
same,binding signal,SHOX [2],"7.21 upbm affinity estimate (log intensity, higher = more binding, comparable within an allelic series)"
CTCCGAAC,binding signal,SHOX [1],"7.18 upbm affinity estimate (log intensity, higher = more binding, comparable within an allelic series)"
same,binding signal,SHOX [2],"7.23 upbm affinity estimate (log intensity, higher = more binding, comparable within an allelic series)"
CCTTTCCC,binding signal,SHOX [1],"7.21 upbm affinity estimate (log intensity, higher = more binding, comparable within an allelic series)"
same,binding signal,SHOX [2],"7.11 upbm affinity estimate (log intensity, higher = more binding, comparable within an allelic series)"
same,binding signal,PROP1 [6],"6.78 upbm affinity estimate (log intensity, higher = more binding, comparable within an allelic series)"
same,binding signal,PROP1 [7],"6.87 upbm affinity estimate (log intensity, higher = more binding, comparable within an allelic series)"
same,binding signal,PROP1 [8],"6.77 upbm affinity estimate (log intensity, higher = more binding, comparable within an allelic series)"
CCCAGCGA,binding signal,SHOX [1],"7.15 upbm affinity estimate (log intensity, higher = more binding, comparable within an allelic series)"
same,binding signal,SHOX [2],"7.2 upbm affinity estimate (log intensity, higher = more binding, comparable within an allelic series)"
CCAGTTTA,binding signal,SHOX [1],"8.2 upbm affinity estimate (log intensity, higher = more binding, comparable within an allelic series)"
same,binding signal,SHOX [2],"7.55 upbm affinity estimate (log intensity, higher = more binding, comparable within an allelic series)"
AGCTGTCC,binding signal,SHOX [1],"7.1 upbm affinity estimate (log intensity, higher = more binding, comparable within an allelic series)"
same,binding signal,SHOX [2],"7.23 upbm affinity estimate (log intensity, higher = more binding, comparable within an allelic series)"
GCCCGGGC,binding signal,NKX2-4 [9],"8.34 upbm affinity estimate (log intensity, higher = more binding, comparable within an allelic series)"
same,binding signal,NKX2-4 [10],"8.35 upbm affinity estimate (log intensity, higher = more binding, comparable within an allelic series)"
same,binding signal,NKX2-4 [11],"8.33 upbm affinity estimate (log intensity, higher = more binding, comparable within an allelic series)"
same,binding signal,NKX3-2 [12],"9.95 upbm affinity estimate (log intensity, higher = more binding, comparable within an allelic series)"
same,binding signal,NKX3-2 [13],"9.83 upbm affinity estimate (log intensity, higher = more binding, comparable within an allelic series)"
ATATTAAT,binding signal,PAX4 [14],"11.7 upbm affinity estimate (log intensity, higher = more binding, comparable within an allelic series)"
same,binding signal,PAX4 [15],"12.1 upbm affinity estimate (log intensity, higher = more binding, comparable within an allelic series)"
same,binding signal,HOXB6 [16],"10.1 upbm affinity estimate (log intensity, higher = more binding, comparable within an allelic series)"
same,binding signal,HOXD13,"10.8 upbm affinity estimate (log intensity, higher = more binding, comparable within an allelic series)"
same,binding signal,PAX4 [17],"11.9 upbm affinity estimate (log intensity, higher = more binding, comparable within an allelic series)"
same,binding signal,PAX4 [18],"10.7 upbm affinity estimate (log intensity, higher = more binding, comparable within an allelic series)"
same,binding signal,PAX4 [19],"11 upbm affinity estimate (log intensity, higher = more binding, comparable within an allelic series)"
same,binding signal,HESX1 [20],"8.59 upbm affinity estimate (log intensity, higher = more binding, comparable within an allelic series)"
same,binding signal,HESX1 [21],"8.13 upbm affinity estimate (log intensity, higher = more binding, comparable within an allelic series)"
same,binding signal,PAX4 [22],"11 upbm affinity estimate (log intensity, higher = more binding, comparable within an allelic series)"
same,binding signal,HOXB6 [23],"11.8 upbm affinity estimate (log intensity, higher = more binding, comparable within an allelic series)"
GCAGCTGC,binding signal,PAX4 [14],"8.99 upbm affinity estimate (log intensity, higher = more binding, comparable within an allelic series)"
same,binding signal,PAX4 [15],"9.1 upbm affinity estimate (log intensity, higher = more binding, comparable within an allelic series)"
same,binding signal,PAX4 [17],"9.09 upbm affinity estimate (log intensity, higher = more binding, comparable within an allelic series)"
same,binding signal,PAX4 [18],"9.27 upbm affinity estimate (log intensity, higher = more binding, comparable within an allelic series)"
same,binding signal,ALX3 [24],"7.63 upbm affinity estimate (log intensity, higher = more binding, comparable within an allelic series)"
same,binding signal,PAX4 [19],"9.13 upbm affinity estimate (log intensity, higher = more binding, comparable within an allelic series)"
same,binding signal,ALX3 [25],"7.75 upbm affinity estimate (log intensity, higher = more binding, comparable within an allelic series)"
same,binding signal,ALX3 [26],"7.78 upbm affinity estimate (log intensity, higher = more binding, comparable within an allelic series)"
same,binding signal,PAX4 [22],"9.34 upbm affinity estimate (log intensity, higher = more binding, comparable within an allelic series)"
